About 83,000 compounds went through this panel and 20% of them were active in at least one assay; those are over-represented in the sample as a whole.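 Results are percent growth after 48 hours of single-concentration exposure. 100 means growth as in untreated cells, lower positive values show inhibition; negative values down to -100 show cell death.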 Unmarked numbers belong to inactive results. Calls of active or inactive are those of the source. How the source made its calls: active means growth percent below 10; inactive means the rest.
What was measured:
Assay in all cases: NCI-60 one-dose screen, 48 h (100 = growth as untreated, 0 = no growth, -100 = all killed)
Details in all cases: 10 µM unless noted
[1] = tested on: T-47D breast
[2] = tested on: BT-549 breast
[3] = tested on: MDA-MB-435 melanoma
[4] = tested on: SW-620 colon
[5] = tested on: MCF7 breast
[6] = tested on: HCT-116 colon
[7] = tested on: HCC-2998 colon
[8] = tested on: KM12 colon

SMILES | growth [1] | growth [2] | growth [3] | growth [4] | growth [5] | growth [6] | growth [7] | growth [8]
O=c1nc2n(nc1/C=C/c1ccco1)CC(c1ccc(Cl)cc1)=NN2 | 49.7% | 84.1% | 110% | 102% | 22.2% | 99% | 110% | 115%
COc1cc(OC)c(/C=C/C(=O)c2ccc(Nc3ncnc4ccccc34)cc2)c(OC)c1 | 36.2% | -29.3% (active) | -79.1% (active) | -66.8% (active) | 0.53% (active) | -33.7% (active) | 38.3% | 6.21% (active)
CC1NC(=S)NC(=O)/C1=C/c1cc(=O)oc2c1ccc1ccccc12 (configuration not stated) | 93.4% | 87.7% | 105% | 95.5% | 89.9% | 91.8% | 105% | 99.6%
O=C(Nc1nc2ccc(S(=O)(=O)Nc3ccc(C4(C(F)(F)F)CC4)cc3)cc2[nH]1)c1cnccn1 | 31.7% | 44.6% | -29.8% (active) | 18.5% | 18.2% | 26.2% | 63.4% | 9.67% (active)
CCCCCCOc1ccc(C(=N)N(CCCC)CCCC)c2ccccc12 | -65.5% (active) | -94.6% (active) | -89.5% (active) | -61.3% (active) | -74.8% (active) | -99.2% (active) | -98% (active) | -90.3% (active)
c1ccc(N2N=C(c3cccc(Nc4ccncc4)c3)CC2c2ccc3c(c2)OCO3)cc1 (configuration not stated) | 48.5% | 80% | -73.2% (active) | -53.6% (active) | 2.01% (active) | 63.3% | 0.363% (active) | 8.25% (active)
Nc1c(C(=O)Nc2cccc3ccncc23)sc2nc3c(cc12)C(=O)CCC3 | 48.5% | 50.6% | -35% (active) | 31.1% | 21.5% | 43.4% | 77.2% | 30.8%
O=C1C(=O)c2c(nc3ncccn23)-c2ccccc21 | -48.5% (active) | -94% (active) | -93.8% (active) | -60.6% (active) | -53.8% (active) | -79% (active) | -92.7% (active) | -62.6% (active)
Nc1cc(N)c2cccnc2c1O | 93.4% | 90.3% | -83.9% (active) | 60% | 46.3% | 51.7% | 77.1% | 81.6%
CC(C)(C)OC(=O)N1CCN(c2ccc(N)cc2)C(=O)C1 | 106% | 116% | 106% | 109% | 91.9% | 99.9% | 102% | 108%
CS(=O)(=O)OCCN(CCOS(C)(=O)=O)c1ccc(/C=N/Nc2ccc([N+](=O)[O-])cc2[N+](=O)[O-])cc1 | 76% | 99.3% | 94.1% | 73.4% | 66.5% | 83.9% | 80.2% | 99.6%
CCCCCCCCCCCCCCCC(=O)OC[C@@]1(O)C[C@@]23CC[C@@H]4C(C)(C)[C@H](O)CC[C@@]4(C)[C@@H]2CC[C@H]1C3 | 98.1% | 91.5% | 108% | 110% | 97% | -67% (active) | 107% | 108%
CCn1cc(C2NC(=O)c3ccccc3N2)c2cccc(C)c21 (configuration not stated) | 36.9% | 48.7% | -31.9% (active) | 24.7% | 16.9% | 7.91% (active) | 9.07% (active) | 15.9%
N#Cc1c(NC(=O)c2cccc(Br)c2)sc2c1CCCC2 | 77.9% | 96.7% | 10.8% | 50.5% | 51.8% | 74.9% | 94.7% | 69.5%
O=S(=O)(O)c1cc(O)c2c(N=Nc3ccc(Nc4ccccc4)c4c(S(=O)(=O)O)cccc34)cc(S(=O)(=O)O)cc2c1 | 100% | 100% | 115% | 103% | 105% | 105% | 102% | 101%
Cc1cc(C)n(Nc2nc3ccccc3[nH]c2=O)c(=O)c1C#N | 86% | 106% | 103% | 98.5% | 82.6% | 96.1% | 103% | 92.9%
CC1(C)CC[C@]2(C(=O)NCC#CCN3CCOCC3)CC[C@]3(C)C(=CC[C@@H]4[C@@]5(C)Cc6c([nH]c7ccccc67)C(C)(C)[C@@H]5CC[C@]43C)[C@@H]2C1 | 75.2% | 101% | 83.1% | 103% | 81.1% | 73.9% | 105% | 91.3%
CCN1C(=O)/C(=c2\sc3n(c2=O)NC2C(N=3)N(CC)C(=O)N2CC)c2ccccc21 (configuration not stated) | 36.3% | 58.8% | -38.6% (active) | 39.5% | 37.2% | 12.9% | 58.9% | 20.1%
CCN(CC)CCCC(C)Nc1cc(-c2cccc(OC(F)(F)F)c2)nc2ccc(N3CCCC3)cc12 (configuration not stated) | -19.3% (active) | 78.7% | -84.4% (active) | -37.5% (active) | -10% (active) | -53.7% (active) | -58.2% (active) | 7.78% (active)
Clc1ccc(C2CC(c3cccc(Nc4ccncc4)c3)=NN2c2ccccc2)cc1 (configuration not stated) | 58.6% | -75.9% (active) | -46.1% (active) | -79.8% (active) | 4.93% (active) | -79.6% (active) | -31.5% (active) | -7.31% (active)
COC(=O)C(c1ccccc1)C(CC(=O)c1ccccc1)c1ccccc1 (configuration not stated) | 76.2% | 108% | 88.8% | 104% | 99.5% | 88.8% | 96.1% | 91.5%
Cc1c2c(cc[n+]1Cc1ccc(F)cc1)c1ccc(OCc3cccc(F)c3)cc1n2Cc1cccc(F)c1 | -75.8% (active) | -88.3% (active) | -91.8% (active) | -87.6% (active) | -76.7% (active) | -92.1% (active) | -92.5% (active) | -98.8% (active)
C#CC(=O)Nc1cccc2c1cc(C)n2-c1nc2c(c(NCc3ccccc3)n1)CCCC2 | -41.4% (active) | -47.3% (active) | -81.4% (active) | -59.3% (active) | -39.8% (active) | -70.3% (active) | -89.9% (active) | -27.6% (active)
COc1ccc(C(=O)c2cc3c(N)c(C(=O)Nc4ccc(Br)cc4)sc3nc2C)cc1 | 70.6% | 78.2% | 63.6% | 79.1% | 71% | 58.2% | 94.7% | 72%
Nc1nc(SN=Nc2ccc(S(N)(=O)=O)cc2)c2[nH]cnc2n1 | 23.8% | 36% | 7.71% (active) | 19.2% | 7.59% (active) | 12.3% | 5.53% (active) | 5.31% (active)
CN1CCN(CCCOc2ccc3ncnc(Nc4ccc(Oc5cccc(C(F)(F)F)c5)c(Cl)c4)c3c2)CC1 | 19.2% | 69.9% | -82% (active) | -71.6% (active) | -28.7% (active) | -62% (active) | -66.2% (active) | -3.45% (active)
N#Cc1ccc(-c2ccc3c(c2)NC(=O)/C3=C\c2ccc[nH]2)cc1 | 9.73% (active) | 24.1% | 102% | 102% | 15.3% | 104% | 58.5% | 60.8%
O=C1Nc2ccccc2/C1=C\c1cccc(/C=C2/C(=O)Nc3ccccc32)n1 | -51.6% (active) | -86.4% (active) | -73.6% (active) | -75.9% (active) | -69.9% (active) | -65.6% (active) | -84.1% (active) | -83.1% (active)
CN1CCN(c2c(F)cc(NC3=C(Cl)C(=O)c4ncccc4C3=O)cc2F)CC1 | 16.1% | 106% | 21% | -68.4% (active) | -58.3% (active) | -11.3% (active) | 108% | 105%

From PubChem BioAssay (NCI)
